The whole screen tested about 310,000 compounds, of which about 14,000 (4.5%) showed an effect of 50% or more. The effect is printed as a negative number. Many of the other results were omitted from the sample, so strong results are more common in it than they were.
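Note: peak tail current of the secondary pulse compared with the same well before compound.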

In the test the target is human ether-à-go-go-related gene (hERG) potassium channel (human, UniProt Q12809). Put plainly: primary screen, population patch clamp on CHO cells stably expressing hERG; higher = less effect of the substance.
human ether-à-go-go-related gene (hERG) potassium channel, sequence (Q12809 whole entry, looked up): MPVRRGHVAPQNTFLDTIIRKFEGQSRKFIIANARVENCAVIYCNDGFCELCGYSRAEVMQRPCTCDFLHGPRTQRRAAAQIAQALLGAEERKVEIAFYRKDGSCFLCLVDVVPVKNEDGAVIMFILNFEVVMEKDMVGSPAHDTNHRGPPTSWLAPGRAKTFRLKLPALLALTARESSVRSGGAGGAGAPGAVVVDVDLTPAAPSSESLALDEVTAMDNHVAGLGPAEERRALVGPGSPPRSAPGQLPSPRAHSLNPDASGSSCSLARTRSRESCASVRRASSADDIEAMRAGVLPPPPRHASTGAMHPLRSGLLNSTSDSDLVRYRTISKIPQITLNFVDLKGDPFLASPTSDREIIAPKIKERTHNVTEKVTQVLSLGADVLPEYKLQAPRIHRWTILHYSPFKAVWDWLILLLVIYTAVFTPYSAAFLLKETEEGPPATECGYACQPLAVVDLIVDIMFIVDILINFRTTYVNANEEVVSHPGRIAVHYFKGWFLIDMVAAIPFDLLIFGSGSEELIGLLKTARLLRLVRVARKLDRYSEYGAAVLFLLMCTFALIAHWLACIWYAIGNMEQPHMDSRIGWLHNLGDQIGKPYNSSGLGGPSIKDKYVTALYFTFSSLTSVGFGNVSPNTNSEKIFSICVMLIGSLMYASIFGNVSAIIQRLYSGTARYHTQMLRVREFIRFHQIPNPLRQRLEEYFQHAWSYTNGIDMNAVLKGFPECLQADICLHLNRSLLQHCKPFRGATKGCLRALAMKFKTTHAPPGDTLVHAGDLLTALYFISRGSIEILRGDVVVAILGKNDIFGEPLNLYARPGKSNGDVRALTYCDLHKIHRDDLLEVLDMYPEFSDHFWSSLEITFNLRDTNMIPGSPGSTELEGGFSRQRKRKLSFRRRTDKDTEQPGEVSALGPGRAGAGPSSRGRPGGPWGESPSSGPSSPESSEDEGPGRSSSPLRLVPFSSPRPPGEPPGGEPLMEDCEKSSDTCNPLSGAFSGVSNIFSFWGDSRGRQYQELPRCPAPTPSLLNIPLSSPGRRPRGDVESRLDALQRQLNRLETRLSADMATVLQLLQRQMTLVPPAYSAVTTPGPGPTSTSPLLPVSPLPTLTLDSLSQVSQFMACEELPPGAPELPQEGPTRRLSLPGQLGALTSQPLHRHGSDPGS
As for `CCn1cc(CN(C)S(=O)(=O)c2ccc3ccccc3c2)c(C)n1`, the “hERG current change (%, negative = inhibition) at 10uM” value is reported as -1.17%. Consider `Cc1nc(NNC(=O)c2ccccc2)cc(-c2ccccc2)n1`, for which the “hERG current change (%, negative = inhibition) at 10uM” value was found to be 3.7%. As for `C/C(=N\NC(=O)c1ccc(F)cc1)c1ccc(N2CCOCC2)cc1`, the figure is -16.7%; as for `O=C(Nc1ccccc1)c1cccc(S(=O)(=O)N2CCCCC2)c1`, 0.607%. To `CN(Cc1ccccc1)CC(O)COc1ccc(CNCCc2cccnc2)cc1` (centres unmarked) belongs -11.5%; to `COc1cc(C(=O)OCc2cc(=O)c(O)co2)ccc1OC(F)F`, -12.9%; to `O=C(CCCOc1ccccc1)NCCc1ccccc1`, -3.36%. For `OCC1(Cc2cccc(Cl)c2)CCCN(Cc2cnn(-c3ccccc3)c2)C1` (centres unmarked), the “hERG current change (%, negative = inhibition) at 10uM” value is -54.7%.

As to `N=c1c(C(=O)NC2CCCC2)cc2c(=O)n3ccccc3nc2n1Cc1ccccc1`, the “hERG current change (%, negative = inhibition) at 10uM” value is -78.6%. Regarding `N/C(=N\OC(=O)c1ccccc1[N+](=O)[O-])c1cccnc1`, the “hERG current change (%, negative = inhibition) at 10uM” value was -2.9%. As for `N=c1n(CCOc2ccccc2)c2ccccc2n1CCN1CCOCC1`, the figure is -42.9%; as for `Cc1cn2c(-c3ccncc3)nnc2s1`, 7.96%; as for `O=C(CCC(=O)N1CCOCC1)NCc1cccc(C(F)(F)F)c1`, -0.171%. To `CCOC(=O)C1(CCCc2ccccc2)CCN(C(=O)c2cncs2)CC1` belongs -55%.

Turning to `O=C(COC(=O)c1ccc(Cl)nc1)NC1CCCCCC1`, the “hERG current change (%, negative = inhibition) at 10uM” value was -5.25%. As to `O=C(NCc1ccc(Cl)cc1)C1CCC(CNc2c(N3CCOCC3)c(=O)c2=O)CC1` (centres unmarked), the “hERG current change (%, negative = inhibition) at 10uM” value is given as 14.9%. As for `COc1ccc(C(=O)N2CCN(c3nc4cc(C)ccc4cc3C#N)CC2)c(OC)c1`, the figure is -22.8%. To `Cc1ccc(CNC(=O)COC(=O)Cn2nc(C)c([N+](=O)[O-])c2C)cc1` belongs -16.3%. For `Cc1cccc(C)c1NC(=O)CN(C)C(=O)c1ccccc1Sc1ccccc1C#N`, the “hERG current change (%, negative = inhibition) at 10uM” value is given as -4.76%.

For `O=C(CNCc1cccs1)Nc1cc(S(=O)(=O)N2CCCC2)ccc1Cl`, the “hERG current change (%, negative = inhibition) at 10uM” value was -52%. Regarding `CCc1ccc(CNC(=O)c2ccc(OC)c(OC3CCN(C(C)C)CC3)c2)nc1`, the “hERG current change (%, negative = inhibition) at 10uM” value came out at -7.31%. Turning to `Cc1cc(=O)[nH]c(SCC(=O)Nc2ccc(S(=O)(=O)N3CCOCC3)cc2)n1`, the “hERG current change (%, negative = inhibition) at 10uM” value came to -3.3%. Take `O=C(Nc1ccc(S(=O)(=O)Nc2ncccn2)cc1)c1ccccc1NS(=O)(=O)c1ccc(F)cc1`: the “hERG current change (%, negative = inhibition) at 10uM” value is recorded as 9.91%.

For `O=C(COC(=O)C1(c2ccccc2F)CCCC1)NCc1ccc2c(c1)OCO2`, the “hERG current change (%, negative = inhibition) at 10uM” value is reported as -6.33%. To `COc1ccc(C(=O)NC(C)C2CC3CCC2C3)cc1` (centres unmarked) belongs 2.42%; to `CCOC(=O)CC(NS(=O)(=O)c1ccc2[nH]cc(C(=O)O)c(=O)c2c1)c1ccc(OCC)c(OC)c1` (centres unmarked), -1.02%; to `Cc1cc(C)c2c(N)c(C(=O)NC3CC3)sc2n1`, 8.51%. As for `COc1ccc(CNC(=O)COc2ccc(S(=O)(=O)N3CCCCC3)cc2)cc1`, the “hERG current change (%, negative = inhibition) at 10uM” value is 6.5%.

For the compound `COc1ccc(CCn2nnnc2C(c2ccccc2)N2CCN(C)CC2)cc1OC.Cl` (centres unmarked), the “hERG current change (%, negative = inhibition) at 10uM” value was found to be 7.37%. To `C/C(Cl)=C/Cn1c(SCC(C)C)nc2c1c(=O)[nH]c(=O)n2C` belongs 15.2%; to `CCC1CCCCN1CCCNC(=O)c1ccc(N2CCOCC2)c(NS(=O)(=O)c2ccc(OC)cc2)c1` (centres unmarked), -57.6%; to `COC(=O)CNC(=O)CNC(=O)c1nn(-c2ccc(OC)c(OC)c2)c(=O)c2ccccc12`, 18.1%. Consider `CC(C(=O)N1CCN(c2ccccc2)CC1)N1C(=O)C2CC=CCC2C1=O` (centres unmarked), for which the “hERG current change (%, negative = inhibition) at 10uM” value was 7.43%. As for `COc1ccc(C(=O)N(C)C2CCCCC2)cc1S(=O)(=O)N1CCOCC1`, the figure is -3.28%; as for `O=C(CNC(=O)C1COc2ccccc2O1)N/N=C\c1ccccc1Cl` (centres unmarked), 4.64%. To `COc1ccc(CCNC(=O)C2CC3Cn4c(nc5ccccc54)C3N2c2ccccc2)cc1` (centres unmarked) belongs -7.57%; to `O=C(C[n+]1ccc(-c2nnc3n2CCC3)cc1)c1ccc(Cl)c(Cl)c1.[Br-]`, -14%; to `COCCNC(=O)C1CC(=O)N(c2ccc(OC)cc2)C1c1ccc(OC)cc1` (centres unmarked), 9.03%.

Take `C=CCn1c(SCC(=O)NCC(c2ccccc2)N(C)C)nnc1C1CCCCC1` (centres unmarked): the “hERG current change (%, negative = inhibition) at 10uM” value was 8.62%.

Turning to `CCN1CN(CCc2ccccc2)CNC1=S`, the “hERG current change (%, negative = inhibition) at 10uM” value came to 5.61%. To `CCN1CCc2c(sc(NC(=O)c3ccc(S(=O)(=O)N4CC(C)OC(C)C4)cc3)c2C(N)=O)C1` (centres unmarked) belongs -54.5%; to `Cc1cc(C)n(-c2nc(NCCCN(C)C)c3c4c(sc3n2)CCCC4)n1`, -65.2%. As for `CC(=O)c1cccc(CN2CCC(n3nccc3NC(=O)CCCc3ccccc3)CC2)c1`, the figure is -37.8%; as for `Cc1csc(=Nc2cccnc2)n1Cc1ccco1`, -0.17%; as for `CC1CCN(C(=O)CSc2nc3c(c(=O)n(C)c(=O)n3C)n2C)CC1`, 10.5%. As to `O=C1OCCC1Sc1nnc(-c2cccs2)n1Cc1ccccc1` (centres unmarked), the “hERG current change (%, negative = inhibition) at 10uM” value was -29.5%. As for `Nc1nc2ccccc2n1CCN1CCCC1`, the “hERG current change (%, negative = inhibition) at 10uM” value is 6.04%.

On to `CCOc1cc(/C=C2/C(=O)ON=C2C)ccc1OCc1ccccc1F`, for which the “hERG current change (%, negative = inhibition) at 10uM” value was 10.6%. As for `CCOc1ccc(S(=O)(=O)Nc2cccc(C(=O)NCC3(N4CCCCC4)CCCCC3)c2)cc1`, the figure is -71.6%; as for `COCCN(C(=O)/C=C/c1ccccc1)c1nnc(-c2cccnc2)s1`, -9.61%; as for `N#C/C(=C\c1c(N2CCC(C(N)=O)CC2)nc2ccccn2c1=O)S(=O)(=O)c1ccccc1`, -4.45%. In the case of `CCOc1cccc(CN2CCC(Oc3ccc(C(=O)N4CCCC4)cc3)CC2)c1`, the “hERG current change (%, negative = inhibition) at 10uM” value is reported as -27.4%. As for `O=C1C2C3C=CC(C2C(=O)N1c1ccc(O)cc1)C1C2C(=O)N(c4ccc(O)cc4)C(=O)C2C31` (centres unmarked), the figure is -10.7%. As for `Cn1c(=O)c2c(ncn2CC(=O)OCC(=O)Nc2sccc2C(N)=O)n(C)c1=O`, the figure is -10.1%; as for `Cc1ccc(CNC(=O)c2cc(-c3ccccc3)nn2CC2CC(c3cccc([N+](=O)[O-])c3)=NO2)cc1` (centres unmarked), -8.09%; as for `CCOc1cc(CN2CCN(c3cccc(C(F)(F)F)c3)CC2)ccc1O`, -73%. As for `CC(=O)Nc1ccc(S(=O)(=O)N(CC(=O)O)Cc2ccccc2)cc1`, the figure is -12.6%; as for `Cc1ccc(NC(=O)C2CCN(S(=O)(=O)c3ccc4c(c3)NC(=O)C(C)S4)CC2)c(C)c1` (centres unmarked), -3.06%.

Consider `O=C1C2CCCCN2C(=O)N1CCCCN1CCN(c2ccc([N+](=O)[O-])cc2)CC1` (centres unmarked), for which the “hERG current change (%, negative = inhibition) at 10uM” value is recorded as -75.8%. To `COc1cc2cc(CCCOC(=O)c3cccc(Br)c3)oc(=O)c2cc1OC` belongs -2.2%; to `CC(O)CNc1nc2c(c(=O)n(Cc3ccc(Br)cc3)c(=O)n2C)n1C` (centres unmarked), -12.6%; to `O=C(NCc1cccc(C(F)(F)F)c1)C1CC2Cn3c(nc4ccccc43)C2N1Cc1ccccc1` (centres unmarked), -57.8%.

Consider `O=C(NC1CC2CCCC(C1)N2S(=O)(=O)c1ccccc1)c1ccccc1` (centres unmarked), for which the “hERG current change (%, negative = inhibition) at 10uM” value is -44%. Regarding `O=C(O)CCN1C(=O)c2ccc(NC(=O)Cc3ccc(Cl)cc3)cc2C1=O`, the “hERG current change (%, negative = inhibition) at 10uM” value came out at 3.94%. In the case of `O=C(NCCc1ccccc1)C1CCN(S(=O)(=O)c2cccs2)CC1`, the “hERG current change (%, negative = inhibition) at 10uM” value is reported as -2.14%. To `CN(C)CCNc1nc2c(c(=O)[nH]c(=O)n2C)n1CCOc1ccccc1` belongs -5.88%; to `O=C(NCCO)/C(=C\c1ccc2c(c1)OCO2)NC(=O)c1ccc(Br)cc1`, -51.9%; to `O=C(c1ccc2c(c1)OCO2)C1CCCN(Cc2cn[nH]c2-c2ccccc2)C1` (centres unmarked), -72.2%. For the compound `CS(=O)c1ccccc1COC(=O)Nc1ccccc1` (centres unmarked), the “hERG current change (%, negative = inhibition) at 10uM” value is given as 9.76%.

For `COC(=O)c1sc2nc(CN3CCOCC3)nc(N3CCOCC3)c2c1C`, the “hERG current change (%, negative = inhibition) at 10uM” value is recorded as 1.53%. As for `CCOC(=O)C1CCN(c2nc(-c3ccc(Br)cc3)nc3ccccc23)CC1`, the figure is -1.89%; as for `O=C(c1cc(=O)[nH]c2ccc(Br)cc12)N1CCC2(CC1)OCCO2`, 12.6%; as for `CCCNC(=O)c1ccc2c(c1)S(=O)(=O)c1ccccc1C2=O`, -10.9%. With `CCOC(=O)C1=C(N)Oc2c(oc(CO)cc2=O)C1c1c(F)cccc1Cl` (centres unmarked), the “hERG current change (%, negative = inhibition) at 10uM” value was determined as 0.47%. Turning to `CC1(C)CC(=O)C=C(Nc2ccccc2NC(=O)c2cnccn2)C1`, the “hERG current change (%, negative = inhibition) at 10uM” value is reported as -64.7%. Regarding `Cc1ccc2[nH]cc(CCNS(=O)(=O)c3ccc(F)cc3)c2c1`, the “hERG current change (%, negative = inhibition) at 10uM” value came to -4.39%. As for `CN(Cc1ccccc1)Cc1nc2c(c(=O)n(C)c(=O)n2C)n1Cc1ccc(F)cc1`, the “hERG current change (%, negative = inhibition) at 10uM” value is on record as -55.6%. As for `COc1ccc(S(=O)(=O)N2CCC(N3CCCCC3)CC2)cc1`, the figure is -11.7%; as for `COc1ccc(/C=N/NC(=O)C(=O)N2CCN(c3ccccc3OC)CC2)cc1`, -27.6%. Regarding `Br.CCN1C2=NCCCN2c2cc(C)c(C)cc21`, the “hERG current change (%, negative = inhibition) at 10uM” value was determined as -23.2%. To `O=C1/C(=C/c2ccccc2F)SC(=S)N1CC(=O)N1CCCCC1c1cccnc1` (centres unmarked) belongs 1.73%; to `Cc1ccc2c(c1)[nH]c1c(N3CCN(Cc4ccccc4)CC3)ncnc12`, -24.5%. With `O=C(Cn1cncn1)N/N=C/c1cccc2ccccc12`, the “hERG current change (%, negative = inhibition) at 10uM” value is -4.06%. Consider `COc1ccc(CC(=O)NNC(=O)CCc2ccccc2)cc1OC`, for which the “hERG current change (%, negative = inhibition) at 10uM” value is reported as 14.8%. As for `O=C(NCCc1ccc(Cl)cc1)C1CCN(S(=O)(=O)c2cccs2)CC1`, the figure is -71.2%; as for `Br.CCCn1c(=N)n(CC(=O)c2ccc(Cl)cc2)c2ccccc21`, -53%. As for `[Br-].c1ccc(-c2c[n+]3c(n2-c2ccccc2)CCC3)cc1`, the figure is -3.72%; as for `Cc1c(N=Cc2c(O)n(CCc3ccccc3)c(=O)[nH]c2=O)c(=O)n(-c2ccccc2)n1C`, -39.3%; as for `Cc1ccc(NC(=S)N(CCCN2CCOCC2)Cc2ccco2)cc1Cl`, -36.6%. Turning to `COc1ccc(CNC(=O)COC(=O)CC(NC(N)=O)c2ccc(Cl)cc2)cc1OC` (centres unmarked), the “hERG current change (%, negative = inhibition) at 10uM” value is given as 1.27%. As for `Cc1ccc(C(=O)NCC(=O)NC2CCC(C)CC2)s1` (centres unmarked), the figure is 2.47%; as for `O=C(c1ccc([N+](=O)[O-])cc1)N1CCN(c2ncccn2)CC1`, -77.8%; as for `CCN(CC)CCN(C(=O)c1ccc2c(c1)CCCC2)c1nc2ccc(OC)cc2s1.Cl`, -5.4%. As for `COc1cccc(NC(=O)Cc2csc(NC(=O)Nc3ccccc3OC)n2)c1`, the figure is 18.2%. In the case of `C/C=C/c1ccc(OCC(=O)Nc2cc(OC)c(OC)c(OC)c2)c(OC)c1`, the “hERG current change (%, negative = inhibition) at 10uM” value is given as -3.16%.
